Results published in PubChem BioAssay (Tox21).
“And” between values parts separate entries of the source, which are not always exact repeats. Equal values may be shown once. Results filed as inconclusive are left out. Where a call stands in place of a potency, no number is given. A structure can be active in one record and inactive in another. The source made the active and inactive calls. Unless noted, calls come from the whole dose curve; as a rule, active = well fitted curve in the direction sought with a large enough effect in the repeat runs; inconclusive = weak or mixed curves; inactive = no such curve, though single readings can be large; an effect the other way counts as inactive or inconclusive.

Key:
[1] = qHTS assay to identify small molecule antagonists of the retinoid acid receptor (RAR) signaling pathway - cell viability counter screen (AID 1159551); note: nearly all actives have a fitted effect of over 35% in size
Procedure, shortened: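 In this counter screen, the RARE-luciferase line C3RL4 was exposed for 6 h at 37 C and 5% CO2 to compounds with retinol at 1 uM final. Cellular ATP, read by luminescence, served as the viability measure.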

[2] = target: Luciferin 4-monooxygenase (Photinus pyralis) (UniProt P08659); test: qHTS assay to identify small molecule inhibitors of firefly luciferase (AID 1224835); note: nearly all actives have a fitted effect of over 25% in size; note: potency is the fitted concentration of half-maximal effect
Procedure, shortened: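 Quantitative HTS format; KM concentrations of both substrates. Purified P. pyralis FLuc activity quantified from luminescence images.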

[3] = qHTS assay to identify small molecule agonists of the constitutive androstane receptor (CAR) signaling pathway - cell viability counter screen (AID 1224836); note: nearly all actives have a fitted effect of over 45% in size; note: potency is the fitted concentration of half-maximal effect
Procedure, shortened: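 Compound titrations (15 concentrations) went onto HepG2-CYP2B6-hCAR cells 4 h after seeding, alongside PK11195 at a final 0.75 uM; a 23 h, 37 C/5% CO2 incubation preceded CellTiter-Fluor viability measurement.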

[4] = qHTS assay to identify small molecule antagonists of the constitutive androstane receptor (CAR) signaling pathway - cell viability counter screen (AID 1224837); note: nearly all actives have a fitted effect of over 45% in size; note: potency is the fitted concentration of half-maximal effect
Procedure, shortened: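 CITCO at 50 nM final was added alongside compounds (15 concentrations) to double-stable hCAR/CYP2B6-2.2kb HepG2 cells. Following 23 hr at 37 C, cell viability was quantified by CellTiter-Fluor fluorescence intensity.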

[5] = target: Thyrotropin receptor (Homo sapiens) (UniProt P16473); test: qHTS assay to identify small molecule agonists of the thyroid stimulating hormone receptor (TSHR) signaling pathway (AID 1224843; calls by dose curve; note: nearly all actives have a fitted effect of over 45% in size; note: potency is the fitted concentration of half-maximal effect)
Procedure, shortened: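 Using 15 concentrations per compound in triplicate, cAMP production was monitored in TSHR-HEK293 cells after 30 min compound incubation at RT; HTRF reagents followed, with fluorescence intensity recorded after 1 h.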

[6] = qHTS assay to identify small molecule antagonists of the retinoic acid receptor (RAR) signaling pathway (AID 1159552; note: nearly all actives have a fitted effect of over 50% in size; note: potency is the fitted concentration of half-maximal effect)
Procedure, shortened: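 Readout: luciferase luminescence, 30 min post-reagent at RT. Setup: C3RL4 RARE reporter cells, compounds plus retinol 1 uM final, 6 hr incubation at 37 C and 5% CO2.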

[7] = qHTS assay to identify small molecule antagonists of the estrogen related receptor (ERR) signaling pathway from Tox21 library - cell viability counter screen (AID 1224834); note: nearly all actives have a fitted effect of over 30% in size; note: potency is the fitted concentration of half-maximal effect
Procedure, shortened: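 Counter screen run in ERR cells (2,000 cells/well): cells pre-incubated 6 h, then treated with compounds for 17.5 h at 37 C. Fluorescence was read 30 min after CellTiter-Fluor addition.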

[8] = target: Nuclear receptor subfamily 1 group I member 3 (Homo sapiens) (UniProt Q14994); test: qHTS assay to identify small molecule antagonists of the constitutive androstane receptor (CAR) signaling pathway (AID 1224838); note: nearly all actives have a fitted effect of over 40% in size; note: potency is the fitted concentration of half-maximal effect
Procedure, shortened: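 Inhibition of CITCO-driven (50 nM final) CYP2B6 reporter expression is measured in HepG2 cells stably carrying hCAR. Fifteen compound concentrations are applied for 24 h at 37 C, followed by luciferase luminescence.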

[9] = target: Nuclear receptor subfamily 1 group I member 3 (Homo sapiens) (UniProt Q14994); test: qHTS assay to identify small molecule agonists of the constitutive androstane receptor (CAR) signaling pathway (AID 1224839); note: nearly all actives have a fitted effect of over 15% in size; note: potency is the fitted concentration of half-maximal effect
Procedure, shortened: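 In this screen, CAR-driven CYP2B6 promoter activity is measured by luminescence in HepG2-CYP2B6-hCAR cells after 24 h with test compounds and 0.75 uM PK11195 (final concentration).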

[10] = qHTS assay to identify small molecule antagonists of the estrogen related receptor signaling pathway with the pleiotropic PPARgamma coactivator (PGC) from Tox21 10K library - cell viability counter screen (AID 1224840; active = well fitted cell-killing curve with a large enough effect in the repeat runs, not every such curve was filed as active; note: nearly all actives have a fitted effect of over 40% in size; note: potency is the fitted concentration of half-maximal effect)
Procedure, shortened: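 Readout: fluorescence intensity from CellTiter-Fluor after 30 min at 37 C/5% CO2. Preceded by 17.5 h treatment of PGC/ERR cells with DMSO-dissolved compounds, added 6 h post-seeding.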

[11] = qHTS assay to identify small molecule agonists of the retinoic acid receptor (RAR) signaling pathway (AID 1159553); note: potency is the fitted concentration of half-maximal effect
Procedure, shortened: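 In this cell-based screen, 1,000 C3RL4 cells per well were cultured overnight, dosed with test chemicals in DMSO for 6 hr, and assessed for RARE luciferase luminescence.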

[12] = qHTS assay to identify small molecule antagonists of the estrogen related receptor signaling pathway with the pleiotropic PPARgamma coactivator (PGC) from Tox21 10K library (AID 1224841; call rule not given here; note: actives are mostly falling curves and most rising ones were filed inactive; nearly all actives have a fitted effect of over 50% in size; note: potency is the fitted concentration of half-maximal effect)
Procedure, shortened: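 One-Glo luminescence, measured after half an hour at room temperature, quantified reporter output of PGC/ERR cells. These had been plated at 2,000 per well, incubated 6 h, dosed with compounds in DMSO, then kept 18 h at 37 C.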

[13] = qHTS assay to identify small molecule agonists of the estrogen related receptor signaling pathway with the pleiotropic PPARgamma coactivator (PGC) from Tox21 10K library (AID 1224842); note: nearly all actives have a fitted effect of over 15% in size
Procedure, shortened: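 PGC/ERR reporter cells (NTP line) were seeded 2,000 per well, rested 6 h at 37 C/5% CO2, then pin-dosed with compounds in DMSO for 18 h at 37 C; luciferase read by One-Glo luminescence after 30 min at room temperature.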

Chain of Nuclear receptor subfamily 1 group I member 3 (Homo sapiens) (Q14994 whole entry, looked up): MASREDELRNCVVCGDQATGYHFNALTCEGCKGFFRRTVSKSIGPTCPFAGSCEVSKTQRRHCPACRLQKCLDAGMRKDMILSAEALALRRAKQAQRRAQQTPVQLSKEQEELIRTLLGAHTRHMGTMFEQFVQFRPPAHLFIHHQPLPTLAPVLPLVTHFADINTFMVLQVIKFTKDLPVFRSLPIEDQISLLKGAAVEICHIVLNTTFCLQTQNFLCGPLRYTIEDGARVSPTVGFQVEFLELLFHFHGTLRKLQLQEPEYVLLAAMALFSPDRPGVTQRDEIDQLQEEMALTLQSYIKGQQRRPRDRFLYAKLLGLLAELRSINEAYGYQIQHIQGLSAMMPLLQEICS
Chain of Thyrotropin receptor (Homo sapiens) (P16473 whole entry, looked up): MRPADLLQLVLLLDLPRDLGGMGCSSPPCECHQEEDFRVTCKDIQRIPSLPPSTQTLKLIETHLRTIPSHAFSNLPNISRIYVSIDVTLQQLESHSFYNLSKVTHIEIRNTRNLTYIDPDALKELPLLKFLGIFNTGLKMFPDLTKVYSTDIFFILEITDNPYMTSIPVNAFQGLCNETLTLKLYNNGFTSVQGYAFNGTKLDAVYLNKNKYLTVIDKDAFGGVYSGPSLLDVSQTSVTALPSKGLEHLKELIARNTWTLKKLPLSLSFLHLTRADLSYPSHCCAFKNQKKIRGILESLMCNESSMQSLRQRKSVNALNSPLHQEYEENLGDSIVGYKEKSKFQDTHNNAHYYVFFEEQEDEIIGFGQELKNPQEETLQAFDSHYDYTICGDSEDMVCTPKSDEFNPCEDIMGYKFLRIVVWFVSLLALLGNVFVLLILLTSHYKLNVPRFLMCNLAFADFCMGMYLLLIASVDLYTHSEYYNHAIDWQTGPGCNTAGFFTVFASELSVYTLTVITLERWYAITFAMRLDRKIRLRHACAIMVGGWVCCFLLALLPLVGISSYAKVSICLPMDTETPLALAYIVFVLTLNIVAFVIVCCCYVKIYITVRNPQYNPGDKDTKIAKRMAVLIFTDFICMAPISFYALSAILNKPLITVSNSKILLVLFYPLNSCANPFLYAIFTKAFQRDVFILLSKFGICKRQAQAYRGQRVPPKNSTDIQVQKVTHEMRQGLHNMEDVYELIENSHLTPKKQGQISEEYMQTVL
Chain of Luciferin 4-monooxygenase (Photinus pyralis) (P08659 whole entry, looked up): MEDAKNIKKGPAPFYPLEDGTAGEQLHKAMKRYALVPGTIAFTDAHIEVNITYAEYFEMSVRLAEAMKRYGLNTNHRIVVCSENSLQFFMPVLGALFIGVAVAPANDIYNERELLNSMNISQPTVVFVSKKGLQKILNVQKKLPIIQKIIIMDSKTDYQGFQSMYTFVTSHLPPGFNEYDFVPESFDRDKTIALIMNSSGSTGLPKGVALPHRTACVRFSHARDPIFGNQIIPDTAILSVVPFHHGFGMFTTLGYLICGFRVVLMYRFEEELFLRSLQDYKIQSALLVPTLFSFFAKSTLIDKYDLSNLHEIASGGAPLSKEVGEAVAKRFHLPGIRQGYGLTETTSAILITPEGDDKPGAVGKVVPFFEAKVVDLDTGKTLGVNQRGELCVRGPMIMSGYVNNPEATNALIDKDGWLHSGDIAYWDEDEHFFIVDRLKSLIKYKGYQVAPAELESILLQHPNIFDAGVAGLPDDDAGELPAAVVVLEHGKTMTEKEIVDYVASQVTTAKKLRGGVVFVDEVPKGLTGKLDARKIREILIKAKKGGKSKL

| Compound | Potency [1] | Potency [2] | Potency [3] | Potency [4] | Potency [5] | Potency [6] | Potency [7] | Potency [8] | Potency [9] | Potency [10] | Potency [11] | Potency [12] | Potency [13] |
| --- | --- | --- | --- | --- | --- | --- | --- | --- | --- | --- | --- | --- | --- |
| c1cc(C(c2ccc(OCC3CO3)cc2)c2ccc(OCC3CO3)cc2)ccc1OCC1CO1 (stereo unspecified) | inactive | inactive | inactive | inactive | inactive | – | – | – | – | – | – | – | – |
| O=C1C=CC(=O)N1c1ccc(Cc2ccc(N3C(=O)C=CC3=O)cc2)cc1 | – | 15.9 µM (active) | 54.5 µM (active) | – | – | 13.7 µM (active) | 30.6 µM (active) | 27.3 µM (active) | inactive | 27.3 µM (active) | – | – | – |
| CCOc1nc2cccc(C(=O)OC(C)OC(=O)OC3CCCCC3)c2n1Cc1ccc(-c2ccccc2-c2nn[nH]n2)cc1 (stereo unspecified) | – | 56.4 µM (active) | inactive | inactive | inactive | 48.5 µM (active) | 54.4 µM (active) | – | – | 43.2 µM (active) | inactive | 54.4 µM (active) | inactive |
| Nc1ccc2cc(S(=O)(=O)O)cc(O)c2c1N=Nc1ccccc1C(F)(F)F | – | 63.3 µM (active) | – | – | – | inactive | – | inactive | inactive | inactive | inactive | – | inactive |
| Oc1ccc2cc(SSc3ccc4cc(O)ccc4c3)ccc2c1 | – | – | inactive | inactive | – | 7.7 µM (active) and 12.2 µM (active) | 61.1 µM (active) | inactive | – | – | – | 48.6 µM (active) and 43.3 µM (active) | inactive |
| CCCCN(CCCC)c1ccc(C(=O)c2ccccc2C(=O)O)c(O)c1 | inactive | inactive | inactive | inactive | inactive | – | – | – | – | inactive | – | inactive | inactive |
| CC(C)n1nc(-c2cc3cc(O)ccc3[nH]2)c2c(N)ncnc21 | – | inactive | – | – | – | – | 1.33 µM (active) | 15 µM (active) | – | – | – | 0.211 µM (active) | inactive |
| CCC1=C[C@@H]2CN(C1)Cc1c([nH]c3ccccc13)[C@@](C(=O)OC)(c1cc3c(cc1OC)N(C)[C@H]1[C@@](O)(C(=O)OC)[C@H](OC(C)=O)[C@]4(CC)C=CCN5CC[C@]31[C@@H]54)C2 | – | inactive | 4.22 µM (active) | 2.37 µM (active) | – | – | 0.0188 µM (active) | – | – | – | – | inactive | inactive |
| COc1cc(-c2ccc(N=C=O)c(OC)c2)ccc1N=C=O | – | inactive | inactive | inactive | – | inactive | inactive | inactive | inactive | inactive | inactive | inactive | inactive |
| CN1CCN(CCC(=O)N2c3ccccc3Sc3ccc(C(F)(F)F)cc32)CC1 | – | inactive | – | inactive | inactive | 29.8 µM (active) | 29.8 µM (active) | – | – | 29.8 µM (active) | – | – | inactive |
| O=C(Nc1ccc(Oc2ccc(Cl)cc2)c(Cl)c1)c1cc(I)cc(I)c1O | – | inactive | inactive | inactive | inactive | – | inactive | – | inactive | – | inactive | – | inactive |
| CCc1oc2ccccc2c1C(=O)c1cc(Br)c(O)c(Br)c1 | – | inactive | inactive | inactive | inactive | inactive | – | inactive | inactive | inactive | inactive | – | – |
| Nc1c2ccccc2nc2ccccc12 | – | inactive | inactive | – | inactive | – | – | – | inactive | inactive | – | 53.8 µM (active) and inactive | inactive |
| O=CC=C(c1ccccc1)c1ccccc1 | – | inactive | inactive | inactive | – | inactive | 27.5 µM (active) | inactive | – | – | – | – | – |
| CNCc1cc(F)ccc1Oc1ccc(Cl)c(Cl)c1 | inactive | inactive | – | 61.1 µM (active) | 54.5 µM (active) | – | – | – | – | – | – | inactive | inactive |
| O=c1[nH]sc2ccccc12 | – | 20 µM (active) | 54.5 µM (active) | 27.3 µM (active) | – | 17.2 µM (active) | 61.1 µM (active) | 21.7 µM (active) | inactive | 48.6 µM (active) | – | 27.3 µM (active) | inactive |
| CCCCCCC[N+](CC)(CC)CCCCc1ccc(Cl)cc1 | – | inactive | inactive | inactive | – | – | 23.7 µM (active) | – | – | inactive | inactive | – | – |
| CCCCCOc1ccccc1/C(=C\SC)n1ccnc1 | – | inactive | inactive | inactive | – | inactive | 29.8 µM (active) | – | – | inactive | 33.5 µM (active) | 15 µM (active) | inactive |
| N=C1N=C(N)c2ccccc21 | – | inactive | 48.6 µM (active) | 54.5 µM (active) | – | – | 43.3 µM (active) | 17.2 µM (active) | – | – | – | – | – |
| Nc1ccc2c3c(cccc13)-c1ccccc1-2 | – | 22.7 µM (active) | – | – | inactive | – | – | inactive | 21.9 µM (active) | – | – | – | – |
| O=C1c2ccccc2Cc2ccccc21 | – | inactive | inactive | – | inactive | inactive | – | inactive | – | inactive | – | inactive | – |
| N#CSc1ccc(N)c([N+](=O)[O-])c1 | – | – | 48.9 µM (active) | 43.5 µM (active) | – | 17.3 µM (active) | 54.8 µM (active) | 48.9 µM (active) | inactive | 54.8 µM (active) | – | 30.8 µM (active) | inactive |
| Cc1cc(O)c2ccccc2c1O | – | inactive | inactive | – | inactive | 16.8 µM (active) | – | – | inactive | inactive | – | – | inactive |
| O=[N+]([O-])c1cc(Cl)c(Cl)c(Cl)c1Cl | – | inactive | inactive | inactive | inactive | – | – | – | inactive | – | inactive | – | inactive |
| CN(C)CCCOC1(Cc2ccccc2)CCCCCC1 | – | inactive | inactive | inactive | inactive | inactive | inactive | – | – | inactive | inactive | – | – |
